Screening results: PubChem BioAssay, National Center for Advancing Translational Sciences (NCATS)
The list is not random: actives were taken first. Their share in the collection is about 12%.
BAZ2B inh = inhibitors of human BAZ2B bromodomain | Q9UIF8 | AlphaScreen BAZ2B-H3K14Ac peptide displacement | Potency, µM (doses to about 114 µM), usual class: inhibitors | hit rate 4.4% among 360,000 | AID 504333; further: nearly all actives have a fitted effect of over 60% in size
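Compounds, titrated to a top concentration of 110 uM, were incubated 30 min at room temperature with preformed BAZ2B/acetyl-K14 H3 peptide complex (50 nM each). Proximity signal was measured by AlphaScreen after 20 min with beads.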
L3MBTL1 inh = blocks human L3MBTL1. Q9Y468. AlphaScreen L3MBTL1–H3K9me1 peptide binding. Potency, µM (doses to about 57.1 µM), usual class: inhibitors. hit rate 0.66% among 230,000; further: nearly all actives have a fitted effect of over 60% in size
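Displacement of a biotinylated histone H3(1-15) peptide monomethylated at Lys9 (75 nM) from L3MBTL1 (50 nM) was measured by AlphaScreen after a 30 min room-temperature compound incubation; cefsulodin titration served as intraplate control.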
G9a block = G9a (human) methyltransferase inhibition. Potency, µM (titrated, usually from 102 µM), most hits filed as inhibitors. AID 504332. hit rate 8.8% among 350,000. G9a H3K9 monomethylation, AlphaScreen, 2 h; further: nearly all actives have a fitted effect of over 75% in size
Target sequence (Q96KQ7 913-1193 limits assumed): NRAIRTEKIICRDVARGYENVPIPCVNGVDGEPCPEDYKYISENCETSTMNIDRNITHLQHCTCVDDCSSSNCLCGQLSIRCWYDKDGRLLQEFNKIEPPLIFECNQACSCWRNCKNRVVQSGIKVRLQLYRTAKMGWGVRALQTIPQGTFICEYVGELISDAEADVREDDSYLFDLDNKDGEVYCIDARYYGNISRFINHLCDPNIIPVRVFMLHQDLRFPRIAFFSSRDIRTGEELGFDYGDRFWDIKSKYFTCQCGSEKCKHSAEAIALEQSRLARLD
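Methyltransferase reactions run at room temperature for 2 h (20 nM enzyme, 500 nM biotin-H3K9 peptide, 20 uM SAM) after a 15 min compound preincubation; product detected by AlphaScreen beads and anti-H3K9me1 antibody.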
Sfp inh = blocks B. subtilis Sfp PPTase activity. Potency, µM, actives largely listed as inhibitors. Biochemical Sfp PPTase activity, qHTS. Q9F4F7. AID 1490. hit rate 3.5% among 310,000;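 further: the enzyme is Sfp with the accession as filed and its product quenches rhodamine fluorescence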
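Fluorescence-quenching assay: 15 nM Sfp-PPTase preincubated 15 min at room temperature with compound, then 5 uM rhodamine-CoA and 12.5 uM BHQ-2-labelled YbbR peptide added. Fluorescence (ex 525/em 598 nm) read at start and after 30 min; difference gives rate.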
HP1b chromo inh = blocks HP1-beta chromodomain binding to methylated histone tails; P83916; AlphaScreen HP1-beta / biotin-H3K9me3 peptide binding; Potency, µM (highest dose often 114 µM), hits mostly inhibitors; hit rate 0.56% among 390,000; AID 540317; further: nearly all actives have a fitted effect of over 70% in size
Target sequence (P83916 whole entry, looked up): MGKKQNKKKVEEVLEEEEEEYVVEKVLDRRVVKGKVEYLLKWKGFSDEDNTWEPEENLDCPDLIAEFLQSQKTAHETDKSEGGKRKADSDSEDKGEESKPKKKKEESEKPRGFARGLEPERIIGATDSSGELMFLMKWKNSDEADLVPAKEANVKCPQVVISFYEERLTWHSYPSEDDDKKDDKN
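HP1-beta protein (50 nM final) preincubated 30 min at room temperature with biotinylated H3(1-18)K9me3 peptide (50 nM) in PBS pH 7.4, 0.01% Tween-20, then compound added for 30 min. AlphaScreen streptavidin donor/nickel chelate acceptor beads (10 ug/mL final), 30 min dark, luminescence read.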
JMJD2A Tudor inh = inhibitors of human JMJD2A Tudor domain; AlphaScreen JMJD2A-Tudor / H3K4me3 peptide binding; hit rate 4.4% among 390,000; Potency, µM (top dose mostly 114 µM), usual class: inhibitors; further: nearly all actives have a fitted effect of over 50% in size
A number is an active result; 0 = inactive; ? = inconclusive; - = no result shown; [ ] = another dose, or the depositor's remark. The call rests on the fitted dose curve; in most records, active means well fitted curve in the direction sought with a large enough effect; inconclusive means small, poorly fitted or top-dose-only effect, or another doubt; inactive means no such curve, though single readings can be large; an effect the other way counts as inactive or inconclusive.

SMILES	BAZ2B inh	L3MBTL1 inh	G9a block	Sfp inh	HP1b chromo inh	JMJD2A Tudor inh
CCOc1cc(/C=C2/C(=O)N(c3ccccc3)N=C2C)ccc1OC(=O)c1cccs1	50µM	?	40µM	0	0	?
COc1ccc(CCNc2oc(COc3ccc(Br)cc3)nc2C#N)cc1OC	?	-	40µM	0	0	?
O=C(Nc1nc2ccccc2n1CCOc1ccccc1)c1ccco1	?	0	0	0	0	0
COc1ccc([C@@H]2CNC(=O)C2)cc1OC1CCCC1	-	-	0[21.5 µM]	0	-	-
COc1ccc(NC(=O)/C=C/c2cccc(F)c2)cn1	0	0	0	0	0	0
CCOc1ccc(N(C)S(=O)(=O)c2ccc3c(c2)C(C)(C)C(=O)N3C)cc1	0	-	0	-	0	0
O=C(/C=C/c1ccco1)N(Cc1ccc(Cl)cc1)C1CCS(=O)(=O)C1 (stereo unspecified)	0	0	45µM	25µM	0	0
CC1=CC(C)(C)N(C(=O)CSc2nncn2C)c2ccccc21	0	0	0	0	0	0
CCOC(=O)c1[nH]cnc1C(=O)Nc1ccc(C)cc1	0	0	?	0	0	0
CS(=O)(=O)N1CCC2(CC1)CN(c1ncccn1)C2	-	-	0[12.7 µM]	0	-	-
COc1ccc(C(OCC(O)CN2CCC(O)CC2)c2ccc(OC)cc2)cc1 (stereo unspecified)	0	-	0	0	0	0
COC(=O)Nc1ccc(NC(C)=O)cc1	0	0[11.4 µM]	0	0	0	0
CCOc1ccc(Cl)cc1C(c1c(C)[nH][nH]c1=O)c1c(C)[nH][nH]c1=O	0	0	0	0	0	0
CCC(=O)N(C1=C(NC)C(=O)c2ccccc2C1=O)C(C)C	0	-	0	0	0	0
CCOC(=O)c1c(C2COc3ccccc3O2)csc1N (stereo unspecified)	?	-	50µM	0	0	?
CCN(CC)c1ccc(NC(=O)c2cc(CN3CCCC3)on2)c(C)c1	?	-	14µM	-	0	?
Cc1oc(-c2cccs2)nc1CS(=O)CC(=O)NC1CCCCCC1 (stereo unspecified)	0	0	40µM	0	0	0
CC(=O)c1ccc(NC(=O)CS(=O)(=O)c2cn(CC(=O)N3CCOCC3)c3ccccc23)cc1	0	-	?	0	0	0
CC(=O)NC(c1ccc(Cl)cc1Cl)c1ccc2cccnc2c1O (stereo unspecified)	28µM	0	-	0	0	28µM
CC(C)OCCCNc1ncc2c(n1)CC(c1ccc(N(C)C)cc1)CC2=O (stereo unspecified)	0	0	35.5µM	0	0	?
O=C(O)CC(O)CC(O)/C=C/c1c(C2CC2)nc2ccccc2c1-c1ccc(F)cc1 (stereo unspecified)	-	-	0	0	-	-
Cc1cc(Cl)ccc1NC(=O)COC(=O)c1cc([N+](=O)[O-])ccc1N1CCOCC1	0	0	56.2µM	-	0	?
CN1CCCC(CC2Oc3ccccc3Sc3ccccc32)C1 (stereo unspecified)	50µM	0	?	?	?	8.9µM
Cc1cc(C)cc(NC(=O)C2CCN(C(=O)c3cccs3)CC2)c1	0	-	0	0	0	0
COc1ccc(NC(=O)C2=C(C)C(=O)OC23CCN(C(C)C)CC3)cc1Cl	?	-	0	-	0	0
SMILES	BAZ2B inh	L3MBTL1 inh	G9a block	Sfp inh	HP1b chromo inh	JMJD2A Tudor inh
Cc1ccc(S(=O)(=O)/N=C2\C=C(Nc3ccc(O)cc3)C(=O)c3ccccc32)cc1	-	?	-	-	13µM	5.6µM
CCOC(=O)c1ccc(NC(=O)CC2C(=O)OCCN2CC)cc1 (stereo unspecified)	0	0	6.3µM	0	0	0
S=C(NN=C1CCCCCC1)Nc1ccc(Cl)cc1	0	-	28µM	0	0	100µM
CC(C)CN1CCC(C(=O)N2CCN(c3ccccc3F)CC2)CC1	?	0	10µM	0	?	22.4µM
CC[C@H](C)[C@H](NC(=O)[C@H](Cc1ccc(O)cc1)NC(=O)[C@@H]1CCCN1C(=O)[C@@H](N)CCCN=C(N)N)C(=O)N[C@@H](CC(C)C)C(=O)O	-	-	-	0	-	-
CC(OC(=O)c1ccc(Cl)cc1)C(=O)NCc1ccc2c(c1)OCO2 (stereo unspecified)	0	0	0[12.7 µM]	-	0	0
Cc1ccc(/C=N/N2CCN(Cc3ccc(C)cc3)CC2)cc1	35µM	?	?	0	0	?
COc1cccc2cc(C(=O)Nc3ccc(F)cc3)c(=Nc3ccc(C(=O)O)cc3)oc12	0	-	35.5µM	0	0	0
N#C/C(=C/c1ccc(C(=O)O)cc1)C(=O)NCc1ccccc1	0	0	?	18µM	0	0
N#Cc1c(N2CCCCC2)nc(N2CCCCC2)c2c1CCN(Cc1ccccc1)C2	?	0	0[12.7 µM]	0	0	0
COc1ccccc1-n1c(Cc2cccs2)n[nH]c1=S	0	0	3.5µM	0	0	0
COc1cc(C2C(C(=O)c3ccc(C)o3)=C(O)C(=O)N2c2cc(C)on2)cc(OC)c1OC (stereo unspecified)	0	0	0	0	0	0
Cc1ccc2oc(=O)c3cc(C(=O)NCCCN4CCCCCC4)sc3c2c1	?	-	?	?	0	0
O=C(CSc1nnnn1Cc1ccccc1)NC1CCCCC1	0	0	50.1µM	0	0	0
O=S(=O)(c1cccc2nsnc12)N1CCN(c2ccccc2F)CC1	?	0	-	0	?	50µM
Cc1nnc(N2CCC(C(=O)N3CCCCC3)CC2)c2nn(-c3ccccc3)c(C)c12	0	-	0	-	0	0
COc1ccc(-c2sc3ccccc3c2-c2ccc(OCCN(C)C)cc2)cc1	-	0	-	-	?	35.5µM
CCCSc1nsc(SCCC)c1C(N)=O	0	0	40µM	0	0	0
Cc1ccc(S(=O)(=O)CCC(=O)Nc2sccc2C(N)=O)cc1	-	?	-	-	0	0
COc1ccccc1CN1CC(C(=O)N2CCOCC2)CCC1=O (stereo unspecified)	0	-	-	0	0	?
O=C1C(Cl)=C(NCCCO)C(=O)c2ccccc21	?	-	0[2.33 µM]	0	?	0
C[C@H](NC(=O)[C@@H](N)Cc1ccc(O)cc1)C(=O)NCC(=O)N[C@H]1CSSC[C@@H](C(=O)O)NC(=O)[C@H](CO)NC(=O)[C@H]([C@@H](C)O)NC(=O)[C@H](Cc2ccccc2)NC(=O)[C@H]([C@@H](C)O)NC(=O)[C@H](CCCCN)NC(=O)[C@@H](Cc2c[nH]c3ccccc23)NC(=O)[C@H](Cc2ccccc2)NC(=O)[C@H](Cc2ccccc2)NC(=O)[C@H](CC(N)=O)NC(=O)[C@H](CCCCN)NC1=O	-	-	-	0	-	-
COc1ccc(C2=Nn3c(C)nnc3SC2)cc1	?	-	45µM	0	0	0
CC(=O)Nc1ccc(NC(=O)Cc2ccc(S(=O)(=O)N3CCCCC3)cc2)cc1	0	0	39.8µM	-	0	0
CCCOc1ccc(C2C(C(=O)c3cc4ccccc4o3)=C(O)C(=O)N2c2cc(C)on2)cc1OC (stereo unspecified)	0	-	-	0	0	0
SMILES	BAZ2B inh	L3MBTL1 inh	G9a block	Sfp inh	HP1b chromo inh	JMJD2A Tudor inh
C#CCOCCOCCOCCNc1nc(N2CCN(C(=O)[C@H](Cc3cc4ccccc4[nH]3)n3cc([C@@H](N)C(C)CC)nn3)CC2)nc(N2CCN(C(=O)[C@H](Cc3cc4ccccc4[nH]3)n3cc([C@@H](N)CC(C)C)nn3)CC2)n1 (stereo partly specified)	35µM	?	?	?	-	-
CC(c1ccccc1F)n1cc(C(=O)NCCc2ccco2)nn1 (stereo unspecified)	0	0	50.1µM	0	0	0
COc1ccc(OC)c(-c2cc(C(=O)N/N=C(\C)c3cccnc3)c3ccccc3n2)c1	0	-	-	0	0	0
CCOC(=O)CSc1nc2ccc(NC(C)=O)cc2s1	0	0	0	0	0	0
CC1=Nn2c(nnc2-c2ccco2)SC1	0	0	0[0.501 µM]	56.2µM	0	0
COc1ccc(Br)cc1C1C2C=CCCC2(C)C(=O)N1Cc1ccccc1 (stereo unspecified)	-	-	-	0	0	0
